Here are results for 14 compounds from PubChem BioAssay.

The nature of test [1]: inhibitors of TNFa-induced NFkB p65 translocation, primary screen, imaging, HUVEC, MLSMR starter and 10KST1 sets (AID 438;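 active = inhibition above 20% together with a positive visual image hit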;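 note: compound added about 3h40 before a 20 min TNFalpha stimulation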;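 for inhibition: signal is the nuclear over cytoplasmic p65 intensity ratio per well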). Conditions: HUVEC TNFa-induced p65 nuclear translocation; cell count: measured here: nuclei count (cytotoxicity indicator), at 2.08 µM; inhibition: at 2 µM, stronger effect = higher value, 0% TNFa-plus-vehicle, 100% no-TNFa wells.
Test [2] is described as follows: inhibitors of mutant huntingtin aggregation, primary screen, imaging, exon1htt(103Q)mCFP cells, high-content imaging (AID 483;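 active = visual image review flags a hit and inhibition of aggregation exceeds 20%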;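 note: compound exposure lasted 3 days before fixation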;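 for nuclei count: percent of the per-plate median nuclei count of sample wells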). Conditions: exon1htt(103Q)mCFP cell line, aggregate imaging, at 2 µM; inhibition of aggregation: stronger effect = higher value; nuclei count: measured here: cell count, toxicity.
Test [3] in a line: inhibitors of E-selectin induction by TNFa, primary screen, imaging, HUVEC, immunofluorescence, MLSMR starter and 10KST1 sets (AID 487;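 active = visually confirmed hit in the image check and inhibition above 20%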;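 for inhibition: signal is fraction of cell area covered by stained E-selectin grains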;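 for nuclei count: 100% = median nuclei count of all wells on the same plate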). Conditions: HUVEC TNFalpha-induced E-selectin immunofluorescence imaging, at 2 µM; inhibition: stronger effect = higher value; nuclei count: measured here: cell number, toxicity.
Test [4] deals with Voltage-gated potassium channel subunit beta-2 (Rattus norvegicus) (UniProt P62483). The test is described as follows: KvBeta enzyme negative modulators, primary screen, biochemical, NADPH fluorescence (AID 622;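 active = fluorescence slope higher than the sample average by over 3 SD, cut at about -0.22 in these data, passing the limit was not always enough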;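 note: slope of raw intensity against log time taken from 70 to 1610 s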). Conditions: recombinant KvBeta, 4-cyanobenzaldehyde reduction, at 10 µM, stronger effect = higher value.
Test [5] shares this target. The test can be described thus: KvBeta positive modulators, primary screen, biochemical, NADPH fluorescence (AID 623;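 active = NADPH fluorescence slope more negative than the mean of all samples by about 3 SD, 99.7% confidence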;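 note: fluorescence intensity change per second fitted from 20 to 320 s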). Conditions: Recombinant KvBeta, NADPH fluorescence decrease slope, 10 min; at 10 µM; stronger effect = lower value.
Test [6] concerns the target Alpha-2C adrenergic receptor (Homo sapiens) (UniProt P18825). The test can be described thus: modulators of alpha2C/GIRK thallium flux, primary screen, cell-based, HEK293 alpha2C/GIRK1/2 (AID 624;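 active = fluorescence slope after compound addition differing from the mean of all screened samples at 99.7% confidence, in either direction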;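 note: slope of fluorescence ratio to pre-addition baseline per second over 15 to 24 s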). Conditions: thallium flux BTC fluorescence, at 10 µM, actives lie on both sides.
Test [7] is described as follows: inhibitors of Sendai virus-induced IRF3 signaling, primary screen, TLR/RLR signaling modifier project, cell-based, Sendai virus stimulus, luciferase, 10K MLSCN set (AID 602276;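 active = inhibition at or above 50% at 10 µM; inactive = inhibition below 50%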;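 note: firefly luciferase from ISG56 promoter only with Renilla not read in this screen; 0% = Sendai virus plus DMSO and 100% = medium plus DMSO without virus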). Conditions: HEK293 RL24 IRF3 luciferase reporter, at 10 µM, stronger effect = higher value. A general note: Reporter assays use an easily measured gene product as a stand-in for the process of interest.

Test [8] is described as follows: inhibitors of poly I:C-induced TLR3 signaling, primary screen, cell-based, poly I:C stimulus, luciferase, 10K MLSCN set (AID 602277). Conditions: HEK293-TLR3 RL24 IRF3 luciferase reporter, at 10 µM, stronger effect = higher value.

What is called inhibition is the change of the read-out against control, counted positive when it falls.

Active and inactive are the calls of the source.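 Rule for the calls, unless noted: active = inhibition of the reporter signal at or above 50%; inactive = inhibition below 50%.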

Voltage-gated potassium channel subunit beta-2 (Rattus norvegicus), sequence (P62483 whole entry, looked up): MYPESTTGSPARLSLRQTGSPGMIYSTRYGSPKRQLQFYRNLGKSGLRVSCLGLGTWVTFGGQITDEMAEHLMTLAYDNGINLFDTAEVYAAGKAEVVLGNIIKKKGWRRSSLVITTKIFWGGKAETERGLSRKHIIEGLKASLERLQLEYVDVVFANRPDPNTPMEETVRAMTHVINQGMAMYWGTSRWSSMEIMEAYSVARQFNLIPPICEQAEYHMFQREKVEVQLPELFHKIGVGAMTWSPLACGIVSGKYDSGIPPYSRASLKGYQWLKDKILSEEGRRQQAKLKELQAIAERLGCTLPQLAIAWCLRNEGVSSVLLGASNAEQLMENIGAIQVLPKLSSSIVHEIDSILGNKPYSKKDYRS
Alpha-2C adrenergic receptor (Homo sapiens), sequence (P18825 whole entry, looked up): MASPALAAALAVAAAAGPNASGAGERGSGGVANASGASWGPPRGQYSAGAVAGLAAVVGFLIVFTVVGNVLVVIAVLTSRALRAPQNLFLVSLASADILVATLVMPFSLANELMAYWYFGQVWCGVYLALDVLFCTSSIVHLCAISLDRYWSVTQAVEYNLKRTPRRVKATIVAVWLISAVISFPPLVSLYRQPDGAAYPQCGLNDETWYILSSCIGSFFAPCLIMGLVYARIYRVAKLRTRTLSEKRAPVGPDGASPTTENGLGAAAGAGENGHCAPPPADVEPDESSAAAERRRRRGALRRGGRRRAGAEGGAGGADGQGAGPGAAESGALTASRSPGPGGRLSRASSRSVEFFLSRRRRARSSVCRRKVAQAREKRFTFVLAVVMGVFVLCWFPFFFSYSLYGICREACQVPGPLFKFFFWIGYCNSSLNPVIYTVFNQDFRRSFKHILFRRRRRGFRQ

Take `O=C(CSc1nnc(CNC(=O)c2cccs2)o1)NC1CCCC1`: in test [1], the cell count turned out to be 613. The inhibition in test [1] was -14.4% (inactive); in test [3] it was -2.3% (inactive); in test [7], 16.7% (inactive); in test [8], 12.5% (inactive). The inhibition of aggregation in test [2] is 10.3% (inactive). Also, the nuclei count in test [2] is 93.1%; in test [3], 123%. The fluorescence slope in test [4] is -0.318 (inactive). Moreover, the NADPH fluorescence slope in test [5] was -5e-05 (inactive). Besides, the slope in test [6] is 0.00569 (inactive).

Turning to `Cc1cccc(C2c3c(n(C)c(=O)n(C)c3=O)N=C3c4ccccc4C(=O)C32)c1` (centres undefined), the cell count in test [1] turned out to be 323. The inhibition in test [1] was -5.6% (inactive); in test [3] it was -348% (inactive); in test [7], 16% (inactive); in test [8] it was 3.75% (inactive). Besides, the inhibition of aggregation in test [2] is 6.9% (inactive). Further, the nuclei count in test [2] turned out to be 102%; in test [3], 113%. The fluorescence slope in test [4] is -0.383 (inactive). Further, in test [5], the NADPH fluorescence slope was 2.2e-05 (inactive). Besides, in test [6], the slope is 0.00343 (inactive).

For `Cc1ccccc1-n1nnnc1SCC(=O)Nc1ccc(S(=O)(=O)N2CCCC2)cc1`, the cell count in test [1] stood at 675. Also, the inhibition was -5.5% (inactive) in test [1], -1% (inactive) in test [3], 23.8% (inactive) in test [7] and 24.1% (inactive) in test [8]. The inhibition of aggregation in test [2] is 11% (inactive). The values for the nuclei count in test [2] and in test [3] were 96.4% and 110%, respectively. For the same compound, the fluorescence slope in test [4] is -0.534 (inactive). Also, the NADPH fluorescence slope in test [5] is 1.4e-05 (inactive). For the same compound, the slope in test [6] was 0.00566 (inactive).

As to `COC(=O)c1ccccc1NS(=O)(=O)c1ccc(F)cc1`, in test [1], the cell count turned out to be 609. Further, the inhibition was 2.4% (inactive) in test [1], -22.1% (inactive) in test [3], 9.83% (inactive) in test [7] and 17.7% (inactive) in test [8]. In addition, the inhibition of aggregation in test [2] was -3% (inactive). Moreover, the nuclei count in test [2] was 99.4%; in test [3] it was 114%. Moreover, the fluorescence slope in test [4] was -0.523 (inactive). Further, the NADPH fluorescence slope in test [5] was -3.8e-05 (inactive). For the same compound, the slope in test [6] was 0.00602 (inactive).

In the case of `CCOc1cc(C(=O)N(C)Cc2cc3ccccc3[nH]c2=O)cc(OCC)c1OCC`, in test [1], the cell count stood at 376. Besides, the inhibition in test [1] is 0.6% (inactive); in test [3] it was -205% (inactive); in test [7] it was 11.9% (inactive); in test [8] it was 18.9% (inactive). The inhibition of aggregation in test [2] is 22.5% (inactive). The nuclei count was determined as 87.4% in test [2] and 196% in test [3]. Further, in test [4], the fluorescence slope is -0.325 (inactive). Besides, in test [5], the NADPH fluorescence slope was -5e-05 (inactive). Besides, in test [6], the slope was 0.00465 (inactive).

As for `COc1ccc(C)cc1NC(=O)CN(Cc1nnc(-c2ccc(Cl)cc2)o1)C1CCCC1`, the cell count in test [1] stood at 392. Besides, the inhibition in test [1] is 2.4% (inactive); in test [3], -43.8% (inactive); in test [7] it was -26.9% (inactive); in test [8] it was -33.6% (inactive). Further, the inhibition of aggregation in test [2] was -4.1% (inactive). Besides, the nuclei count turned out to be 85.9% in test [2] and 110% in test [3]. For the same compound, the fluorescence slope in test [4] is -0.478 (inactive). Moreover, in test [5], the NADPH fluorescence slope was 2.2e-05 (inactive). Besides, the slope in test [6] is 0.00634 (inactive).

As to `Cc1cc(=O)n(CCO)c(O)c1C#N`, the cell count in test [1] came to 735. Moreover, the inhibition in test [1] is 0.3% (inactive); in test [3], -22.2% (inactive); in test [7], 18.6% (inactive); in test [8] it was 15% (inactive). The inhibition of aggregation in test [2] is -6.8% (inactive). The nuclei count in test [2] was 94%; in test [3], 110%. Further, in test [4], the fluorescence slope was -0.351 (inactive). The NADPH fluorescence slope in test [5] was 8.2e-06 (inactive). Further, in test [6], the slope is 0.00309 (inactive).

As for `CCCCN(CC)CCNC(=O)c1cc2c(C)nc3ccccc3c2o1`, in test [1], the cell count came to 656. For the same compound, the inhibition was 0.3% (inactive) in test [1], -28.4% (inactive) in test [3], 5.91% (inactive) in test [7] and 47% (inactive) in test [8]. Moreover, the inhibition of aggregation in test [2] was -11.7% (inactive). For the same compound, the nuclei count in test [2] amounted to 103%; in test [3], 110%. For the same compound, the fluorescence slope in test [4] was -0.544 (inactive). In test [5], the NADPH fluorescence slope was -3.2e-05 (inactive). Besides, the slope in test [6] was 0.00664 (inactive).

`Cc1ccc(N2C(=O)c3ccccc3C2O)nc1` (centres undefined): in test [1], the cell count turned out to be 627. The inhibition in test [1] was 0.8% (inactive); in test [3] it was -15.9% (inactive); in test [7], 48.3% (inactive); in test [8], 41.4% (inactive). In test [2], the inhibition of aggregation is -27.7% (inactive). Moreover, the nuclei count in test [2] and in test [3] was 117% in each case. In test [4], the fluorescence slope was -0.587 (inactive). In test [5], the NADPH fluorescence slope is -2.2e-05 (inactive). Also, the slope in test [6] is 0.00652 (inactive).

With `CC1=C(C(=O)NCc2ccccc2)C(c2ccccc2OCC(N)=O)NC(=O)N1` (centres undefined), the cell count in test [1] is 355. Besides, the inhibition in test [1] is -8.1% (inactive); in test [3] it was -16.7% (inactive); in test [7], 6.63% (inactive); in test [8], 14.9% (inactive). Moreover, in test [2], the inhibition of aggregation was 14.3% (inactive). Also, the nuclei count was determined as 96.4% in test [2] and 98.2% in test [3]. Besides, in test [4], the fluorescence slope is -0.428 (inactive). Further, in test [5], the NADPH fluorescence slope is 7.3e-06 (inactive). Further, the slope in test [6] was 0.00981 (inactive).

For `COc1ccc2nc(NC(=O)c3ccoc3C)sc2c1`, the cell count in test [1] is 362. Moreover, the inhibition is 1.4% (inactive) in test [1], -75.7% (inactive) in test [3], -30.4% (inactive) in test [7] and -105% (inactive) in test [8]. In test [2], the inhibition of aggregation is -11.6% (inactive). Moreover, the nuclei count in test [2] was 106%; in test [3], 118%. For the same compound, the fluorescence slope in test [4] was -0.38 (inactive). Further, the NADPH fluorescence slope in test [5] was -2.2e-05 (inactive). For the same compound, the slope in test [6] was 0.00322 (inactive).

Take `CCN1CCN(C(=O)C2CC(c3ccc(F)cc3)=NO2)CC1` (centres undefined): the cell count in test [1] came out at 538. Also, the inhibition in test [1] was 1.5% (inactive); in test [3] it was 1.4% (inactive); in test [7], -8.44% (inactive); in test [8], 20.7% (inactive). The inhibition of aggregation in test [2] is 3% (inactive). Besides, the nuclei count in test [2] stood at 102%; in test [3] it was 108%. Besides, the fluorescence slope in test [4] was -0.621 (inactive). In test [5], the NADPH fluorescence slope was -4e-05 (inactive). Besides, in test [6], the slope is 0.00735 (inactive).

With `COc1ccccc1CN1C(=S)SC(C)(C)C1NO` (centres undefined), in test [1], the cell count was found to be 487. Moreover, the inhibition in test [1] was 10.4% (inactive); in test [3], 30.1% (inactive); in test [7] it was 15.8% (inactive); in test [8], 21.5% (inactive). For the same compound, the inhibition of aggregation in test [2] is -2.9% (inactive). Further, the nuclei count stood at 88.5% in test [2] and 105% in test [3]. Besides, the fluorescence slope in test [4] was -0.499 (inactive). Also, the NADPH fluorescence slope in test [5] was -3.5e-05 (inactive). Moreover, in test [6], the slope is 0.00451 (inactive).

`CN(C)c1cc(NC(=O)CN2CCOCC2)c2ccccc2n1`: in test [1], the cell count came out at 863. Moreover, the inhibition is 1.2% (inactive) in test [1], -75% (inactive) in test [3], 9.32% (inactive) in test [7] and 46.3% (inactive) in test [8]. In addition, in test [2], the inhibition of aggregation is 6.6% (inactive). In addition, the nuclei count in test [2] was 101%; in test [3] it was 131%. Further, the fluorescence slope in test [4] is -0.549 (inactive). Further, in test [5], the NADPH fluorescence slope was -3.5e-05 (inactive). The slope in test [6] was 0.00612 (inactive).
